In ChEMBL document CHEMBL1961873, “Compounds: GSK PKIS; Assays: Nanosyn kinase panel” (2012) one finds inhibition data, which are given here for four compounds.

By inhibition is commonly meant the change of the read-out against control, counted positive when it falls.

Assay [1] has as its target 5'-AMP-activated protein kinase catalytic subunit alpha-2 (Homo sapiens) (UniProt P54646). The settings on record: at 1 µM.
Assay [2] addresses T1, NUAK family SNF1-like kinase 1 (Homo sapiens) (UniProt O60285).
T1 sequence (whole entry): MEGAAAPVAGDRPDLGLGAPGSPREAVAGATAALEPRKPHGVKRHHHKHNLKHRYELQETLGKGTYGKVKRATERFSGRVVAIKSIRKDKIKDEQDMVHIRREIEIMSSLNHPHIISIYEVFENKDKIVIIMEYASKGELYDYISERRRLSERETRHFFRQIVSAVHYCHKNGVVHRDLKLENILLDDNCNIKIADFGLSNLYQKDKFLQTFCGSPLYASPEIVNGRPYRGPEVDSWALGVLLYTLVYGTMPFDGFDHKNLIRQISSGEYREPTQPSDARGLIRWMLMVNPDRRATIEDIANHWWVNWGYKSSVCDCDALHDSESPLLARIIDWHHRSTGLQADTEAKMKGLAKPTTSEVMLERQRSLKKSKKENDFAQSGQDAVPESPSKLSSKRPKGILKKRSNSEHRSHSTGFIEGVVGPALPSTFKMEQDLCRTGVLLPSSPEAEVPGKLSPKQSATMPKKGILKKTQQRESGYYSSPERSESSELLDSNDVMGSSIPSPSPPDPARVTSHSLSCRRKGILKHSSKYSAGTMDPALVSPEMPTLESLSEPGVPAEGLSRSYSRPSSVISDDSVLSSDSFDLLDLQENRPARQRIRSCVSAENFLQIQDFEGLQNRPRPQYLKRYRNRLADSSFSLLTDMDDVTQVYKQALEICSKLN
The note with it: at 0.1 µM.

Assay [3] concerns the target T1, NUAK family SNF1-like kinase 1 (Homo sapiens). The settings on record: at 1 µM.
In assay [4] the target is T2, Serine/threonine-protein kinase BRSK1 (Homo sapiens) (UniProt Q8TDC3).
T2 sequence (whole entry): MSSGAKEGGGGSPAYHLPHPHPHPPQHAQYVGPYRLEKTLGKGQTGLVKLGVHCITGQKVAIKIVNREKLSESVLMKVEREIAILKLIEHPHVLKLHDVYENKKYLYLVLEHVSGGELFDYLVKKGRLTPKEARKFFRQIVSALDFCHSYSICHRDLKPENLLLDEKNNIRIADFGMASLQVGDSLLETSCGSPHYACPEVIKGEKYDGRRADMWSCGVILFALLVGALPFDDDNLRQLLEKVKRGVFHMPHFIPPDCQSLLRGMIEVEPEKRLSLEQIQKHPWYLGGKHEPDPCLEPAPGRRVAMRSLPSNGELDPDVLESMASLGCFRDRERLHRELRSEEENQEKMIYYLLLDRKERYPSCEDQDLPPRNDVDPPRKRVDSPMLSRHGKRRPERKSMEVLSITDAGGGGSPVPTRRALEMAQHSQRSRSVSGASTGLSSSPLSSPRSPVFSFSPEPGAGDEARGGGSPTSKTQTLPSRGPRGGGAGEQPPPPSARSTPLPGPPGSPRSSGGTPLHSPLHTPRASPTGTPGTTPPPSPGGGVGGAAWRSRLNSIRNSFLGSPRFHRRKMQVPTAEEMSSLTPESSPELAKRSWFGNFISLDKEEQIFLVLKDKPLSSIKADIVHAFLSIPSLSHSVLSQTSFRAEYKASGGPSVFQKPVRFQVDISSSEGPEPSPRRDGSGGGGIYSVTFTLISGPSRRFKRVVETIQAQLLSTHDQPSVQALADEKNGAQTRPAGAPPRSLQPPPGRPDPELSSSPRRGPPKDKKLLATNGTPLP
The settings on record: at 0.1 µM.

Assay [5] addresses T2, Serine/threonine-protein kinase BRSK1 (Homo sapiens). The settings on record: at 1 µM.
Assay [6] concerns the target T3, Serine/threonine-protein kinase BRSK2 (Homo sapiens) (UniProt Q8IWQ3).
T3 sequence (whole entry): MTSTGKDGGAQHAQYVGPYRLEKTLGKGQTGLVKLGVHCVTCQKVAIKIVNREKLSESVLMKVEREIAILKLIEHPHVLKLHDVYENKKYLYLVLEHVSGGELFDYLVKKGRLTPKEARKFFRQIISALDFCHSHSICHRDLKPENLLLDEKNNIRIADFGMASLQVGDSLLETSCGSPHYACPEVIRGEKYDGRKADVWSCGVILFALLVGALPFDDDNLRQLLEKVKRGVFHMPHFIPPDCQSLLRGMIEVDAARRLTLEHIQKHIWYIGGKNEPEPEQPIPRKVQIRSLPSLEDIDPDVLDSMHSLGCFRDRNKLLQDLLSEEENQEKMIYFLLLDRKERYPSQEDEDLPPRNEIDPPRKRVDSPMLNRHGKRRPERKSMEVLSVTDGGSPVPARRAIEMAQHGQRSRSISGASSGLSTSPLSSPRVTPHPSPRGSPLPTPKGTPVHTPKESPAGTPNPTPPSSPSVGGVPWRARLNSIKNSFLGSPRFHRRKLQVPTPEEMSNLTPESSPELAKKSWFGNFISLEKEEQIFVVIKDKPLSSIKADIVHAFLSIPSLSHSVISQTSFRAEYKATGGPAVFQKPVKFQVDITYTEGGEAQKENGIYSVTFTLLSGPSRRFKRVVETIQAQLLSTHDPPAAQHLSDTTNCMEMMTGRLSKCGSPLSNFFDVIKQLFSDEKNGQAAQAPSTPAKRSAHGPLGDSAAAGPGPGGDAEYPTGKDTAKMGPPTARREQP
The note with it: at 0.1 µM.

In assay [7] the target is T3, Serine/threonine-protein kinase BRSK2 (Homo sapiens). The settings on record: at 1 µM.
Assay [8] addresses Calcium/calmodulin-dependent protein kinase type 1D (Homo sapiens) (UniProt Q8IU85). The note with it: at 0.1 µM.
The target is the same in assay [9]. The note with it: at 1 µM.
Assay [10] addresses Calcium/calmodulin-dependent protein kinase type II subunit alpha (Homo sapiens) (UniProt Q9UQM7). The note with it: at 0.1 µM.
For assay [11] the target is unchanged. The settings on record: at 1 µM.
Assay [12] has as its target Calcium/calmodulin-dependent protein kinase type II subunit delta (Homo sapiens) (UniProt Q13557). The note with it: at 0.1 µM.
Assay [13] shares this target. The note with it: at 1 µM.
Assay [14] addresses T4, Calcium/calmodulin-dependent protein kinase type IV (Homo sapiens) (UniProt Q16566).
T4 sequence (whole entry): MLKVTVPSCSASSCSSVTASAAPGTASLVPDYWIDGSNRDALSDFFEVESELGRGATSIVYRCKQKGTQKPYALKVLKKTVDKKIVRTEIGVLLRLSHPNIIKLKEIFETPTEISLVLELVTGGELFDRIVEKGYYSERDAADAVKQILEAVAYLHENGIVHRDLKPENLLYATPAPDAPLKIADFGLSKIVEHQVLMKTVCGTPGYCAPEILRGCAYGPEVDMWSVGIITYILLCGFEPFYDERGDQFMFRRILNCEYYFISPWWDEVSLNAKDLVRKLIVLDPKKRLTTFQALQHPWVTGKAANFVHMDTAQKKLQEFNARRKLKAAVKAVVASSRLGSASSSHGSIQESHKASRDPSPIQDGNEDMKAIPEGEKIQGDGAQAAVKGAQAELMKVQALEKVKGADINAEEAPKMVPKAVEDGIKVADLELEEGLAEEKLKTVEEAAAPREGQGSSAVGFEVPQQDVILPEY
The note with it: at 0.1 µM.

Assay [15] deals with T4, Calcium/calmodulin-dependent protein kinase type IV (Homo sapiens). The note with it: at 1 µM.
Assay [16] has as its target T5, Serine/threonine-protein kinase Chk1 (Homo sapiens) (UniProt O14757).
T5 sequence (whole entry): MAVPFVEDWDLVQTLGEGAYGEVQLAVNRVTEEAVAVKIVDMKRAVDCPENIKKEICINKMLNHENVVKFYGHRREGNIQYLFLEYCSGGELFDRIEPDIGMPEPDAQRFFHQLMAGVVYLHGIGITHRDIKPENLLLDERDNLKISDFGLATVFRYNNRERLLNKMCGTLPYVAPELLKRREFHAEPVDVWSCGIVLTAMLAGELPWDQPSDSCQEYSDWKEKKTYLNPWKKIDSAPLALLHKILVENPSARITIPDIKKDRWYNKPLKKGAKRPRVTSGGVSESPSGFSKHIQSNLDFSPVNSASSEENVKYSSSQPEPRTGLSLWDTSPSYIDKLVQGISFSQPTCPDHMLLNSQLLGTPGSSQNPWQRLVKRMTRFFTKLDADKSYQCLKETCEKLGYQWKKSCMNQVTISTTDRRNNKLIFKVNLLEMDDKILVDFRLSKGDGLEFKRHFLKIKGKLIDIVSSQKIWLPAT
The settings on record: at 0.1 µM.

Assay [17] has as its target T5, Serine/threonine-protein kinase Chk1 (Homo sapiens). The settings on record: at 1 µM.
The target of assay [18] is Serine/threonine-protein kinase Chk2 (Homo sapiens) (UniProt O96017). The settings on record: at 0.1 µM.
Assay [19] shares this target. The note with it: at 1 µM.
Assay [20] addresses Death-associated protein kinase 1 (Homo sapiens) (UniProt P53355). The note with it: at 0.1 µM.

Chain of 5'-AMP-activated protein kinase catalytic subunit alpha-2 (Homo sapiens) (P54646 whole entry, looked up): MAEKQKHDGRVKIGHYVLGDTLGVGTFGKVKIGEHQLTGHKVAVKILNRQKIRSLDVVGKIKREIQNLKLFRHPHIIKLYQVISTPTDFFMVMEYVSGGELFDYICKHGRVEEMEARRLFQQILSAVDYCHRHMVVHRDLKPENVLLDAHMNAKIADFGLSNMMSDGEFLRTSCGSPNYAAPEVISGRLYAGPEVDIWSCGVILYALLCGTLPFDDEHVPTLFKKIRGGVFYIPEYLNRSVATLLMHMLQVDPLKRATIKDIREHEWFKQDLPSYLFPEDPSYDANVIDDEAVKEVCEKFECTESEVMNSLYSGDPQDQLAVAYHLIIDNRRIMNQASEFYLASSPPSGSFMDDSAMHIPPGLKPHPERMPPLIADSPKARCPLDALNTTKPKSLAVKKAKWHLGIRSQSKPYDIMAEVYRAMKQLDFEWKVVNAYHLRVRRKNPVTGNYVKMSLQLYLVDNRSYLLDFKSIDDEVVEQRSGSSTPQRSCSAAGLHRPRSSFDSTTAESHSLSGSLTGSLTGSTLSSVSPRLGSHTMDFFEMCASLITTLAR
Chain of Calcium/calmodulin-dependent protein kinase type II subunit alpha (Homo sapiens) (Q9UQM7 whole entry): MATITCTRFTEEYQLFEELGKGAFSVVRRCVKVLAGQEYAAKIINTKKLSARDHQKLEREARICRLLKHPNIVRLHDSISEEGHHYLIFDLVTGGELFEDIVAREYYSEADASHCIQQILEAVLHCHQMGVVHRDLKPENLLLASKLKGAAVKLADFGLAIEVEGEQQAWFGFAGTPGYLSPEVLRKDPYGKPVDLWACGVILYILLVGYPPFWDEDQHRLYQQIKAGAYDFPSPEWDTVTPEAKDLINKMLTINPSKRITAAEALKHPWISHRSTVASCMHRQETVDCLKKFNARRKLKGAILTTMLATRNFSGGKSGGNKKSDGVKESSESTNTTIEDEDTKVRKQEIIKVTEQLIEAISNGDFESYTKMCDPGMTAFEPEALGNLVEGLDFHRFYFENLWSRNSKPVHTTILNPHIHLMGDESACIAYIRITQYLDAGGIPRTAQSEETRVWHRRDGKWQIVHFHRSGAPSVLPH
Chain of Calcium/calmodulin-dependent protein kinase type II subunit delta (Homo sapiens) (Q13557 whole entry): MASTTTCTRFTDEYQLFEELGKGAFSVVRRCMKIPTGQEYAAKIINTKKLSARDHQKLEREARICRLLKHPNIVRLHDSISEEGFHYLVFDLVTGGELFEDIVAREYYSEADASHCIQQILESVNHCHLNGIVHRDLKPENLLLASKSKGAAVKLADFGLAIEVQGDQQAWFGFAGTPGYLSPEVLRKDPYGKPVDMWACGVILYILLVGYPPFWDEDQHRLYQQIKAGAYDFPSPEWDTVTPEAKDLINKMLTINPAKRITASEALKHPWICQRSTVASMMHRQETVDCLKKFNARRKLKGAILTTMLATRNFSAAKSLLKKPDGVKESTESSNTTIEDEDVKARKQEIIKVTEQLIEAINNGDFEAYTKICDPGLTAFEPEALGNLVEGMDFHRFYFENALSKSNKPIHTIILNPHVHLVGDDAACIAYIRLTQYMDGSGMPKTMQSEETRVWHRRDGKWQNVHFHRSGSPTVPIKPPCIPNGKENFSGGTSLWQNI
Chain of Calcium/calmodulin-dependent protein kinase type 1D (Homo sapiens) (Q8IU85 whole entry, looked up): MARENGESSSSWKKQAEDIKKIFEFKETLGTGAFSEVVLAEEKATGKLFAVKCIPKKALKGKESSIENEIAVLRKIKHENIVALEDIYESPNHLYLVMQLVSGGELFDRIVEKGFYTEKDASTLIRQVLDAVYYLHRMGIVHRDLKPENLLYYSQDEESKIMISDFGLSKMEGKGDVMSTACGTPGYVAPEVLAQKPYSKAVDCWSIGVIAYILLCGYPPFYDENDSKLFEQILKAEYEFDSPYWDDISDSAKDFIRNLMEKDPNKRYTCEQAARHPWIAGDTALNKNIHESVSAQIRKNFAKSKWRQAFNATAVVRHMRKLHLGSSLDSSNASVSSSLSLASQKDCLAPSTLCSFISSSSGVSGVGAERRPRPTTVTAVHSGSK
Chain of Death-associated protein kinase 1 (Homo sapiens) (P53355 whole entry, looked up): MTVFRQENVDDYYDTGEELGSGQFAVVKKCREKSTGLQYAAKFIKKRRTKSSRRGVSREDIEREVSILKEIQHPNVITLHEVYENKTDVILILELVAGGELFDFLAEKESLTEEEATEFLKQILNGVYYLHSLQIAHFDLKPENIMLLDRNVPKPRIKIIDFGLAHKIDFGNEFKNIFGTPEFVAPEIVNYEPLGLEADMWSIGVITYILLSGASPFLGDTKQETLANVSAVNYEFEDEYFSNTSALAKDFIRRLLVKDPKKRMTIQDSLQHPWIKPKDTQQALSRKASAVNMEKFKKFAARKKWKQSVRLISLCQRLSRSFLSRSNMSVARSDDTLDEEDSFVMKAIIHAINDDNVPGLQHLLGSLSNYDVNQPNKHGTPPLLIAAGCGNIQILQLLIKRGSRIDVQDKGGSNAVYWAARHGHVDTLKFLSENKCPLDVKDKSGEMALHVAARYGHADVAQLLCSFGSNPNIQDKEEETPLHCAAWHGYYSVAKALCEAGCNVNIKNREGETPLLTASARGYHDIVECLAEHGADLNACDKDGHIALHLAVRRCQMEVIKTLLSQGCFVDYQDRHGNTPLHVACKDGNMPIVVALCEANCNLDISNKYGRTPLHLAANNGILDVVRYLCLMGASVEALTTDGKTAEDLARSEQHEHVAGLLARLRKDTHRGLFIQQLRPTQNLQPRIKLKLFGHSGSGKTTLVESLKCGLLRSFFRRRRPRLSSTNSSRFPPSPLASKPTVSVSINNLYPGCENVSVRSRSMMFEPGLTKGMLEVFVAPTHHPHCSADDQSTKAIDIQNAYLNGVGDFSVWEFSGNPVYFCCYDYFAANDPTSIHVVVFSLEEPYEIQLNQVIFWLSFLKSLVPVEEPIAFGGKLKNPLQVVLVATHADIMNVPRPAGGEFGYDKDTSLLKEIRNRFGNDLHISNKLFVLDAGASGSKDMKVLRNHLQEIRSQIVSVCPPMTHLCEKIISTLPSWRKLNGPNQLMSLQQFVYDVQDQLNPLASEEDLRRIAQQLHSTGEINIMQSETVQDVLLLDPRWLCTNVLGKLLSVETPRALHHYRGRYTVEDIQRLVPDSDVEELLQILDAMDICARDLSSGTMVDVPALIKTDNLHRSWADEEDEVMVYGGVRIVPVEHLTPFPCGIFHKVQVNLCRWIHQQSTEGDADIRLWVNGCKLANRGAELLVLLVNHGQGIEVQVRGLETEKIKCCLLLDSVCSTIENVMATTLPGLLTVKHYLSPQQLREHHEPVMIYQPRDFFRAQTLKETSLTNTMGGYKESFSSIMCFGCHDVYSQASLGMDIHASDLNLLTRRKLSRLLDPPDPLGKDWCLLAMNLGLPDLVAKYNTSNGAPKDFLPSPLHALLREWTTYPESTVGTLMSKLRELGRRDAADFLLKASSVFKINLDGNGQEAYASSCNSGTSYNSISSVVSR
Chain of Serine/threonine-protein kinase Chk2 (Homo sapiens) (O96017 whole entry): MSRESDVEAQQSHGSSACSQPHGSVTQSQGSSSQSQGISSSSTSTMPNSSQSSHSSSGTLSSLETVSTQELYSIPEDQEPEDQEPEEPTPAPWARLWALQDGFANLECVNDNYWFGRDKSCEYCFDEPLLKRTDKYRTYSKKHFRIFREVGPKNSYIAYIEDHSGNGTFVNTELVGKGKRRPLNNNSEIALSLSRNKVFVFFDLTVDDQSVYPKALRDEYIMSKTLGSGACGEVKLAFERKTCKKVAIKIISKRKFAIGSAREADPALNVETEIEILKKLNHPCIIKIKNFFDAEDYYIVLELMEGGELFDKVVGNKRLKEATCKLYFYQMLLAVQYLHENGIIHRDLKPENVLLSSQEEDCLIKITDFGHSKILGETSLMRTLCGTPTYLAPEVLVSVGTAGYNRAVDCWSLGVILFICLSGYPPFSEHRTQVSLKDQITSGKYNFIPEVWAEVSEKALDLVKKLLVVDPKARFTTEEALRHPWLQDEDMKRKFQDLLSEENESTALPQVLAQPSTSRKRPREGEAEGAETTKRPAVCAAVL

`C[C@@H](Oc1cc(-n2cnc3ccc(OC4CCN(C)CC4)cc32)sc1C(N)=O)c1ccccc1Cl`: the inhibition in assay [1] worked out at 9.02%; in assay [2], 22%; in [3], 66.8%; in [4], 27.6%; in assay [5], 58%; in assay [6], 37.9%. Further, the inhibition was 70.8% in assay [7]; -0.95% in assay [8]; 3.84% in assay [9]; 2.57% in [10]; 14.4% in [11]; 10.2% in [12]. Besides, the inhibition in assay [13] is 44.3%; in [14], -2.92%; in [15] it was 2.05%; in assay [16], 0.96%; in assay [17], 7.85%; in [18], 3.23%. For the same compound, the inhibition amounted to 5.06% in assay [19] and 3.53% in assay [20].
`COc1cc2ncn(-c3cc(OCc4ccccc4C(F)(F)F)c(C(C)=O)s3)c2cc1OC`: the inhibition is 2.21% in assay [1]; -0.05% in [2]; 3.5% in assay [3]; 2.73% in assay [4]; 4.41% in assay [5]; 3.99% in assay [6]. Moreover, the inhibition in [7] was 4.95%; in assay [8] it was -0.05%; in assay [9], -0.22%; in assay [10], 4.56%; in assay [11] it was 0.39%; in [12], 0.61%. The inhibition is 1.91% in [13]; -0.3% in assay [14]; -1.74% in [15]; 2.09% in assay [16]; 4.57% in assay [17]; 1.3% in [18]. Further, the inhibition in assay [19] is 1.9%; in assay [20] it was 4.16%.
Turning to `NCc1ccc(-n2c(-c3nonc3N)nc3cnccc32)cc1`, the inhibition in [1] was 8.19%; in assay [2], 4.91%; in assay [3], 7.23%; in assay [4] it was 4.76%; in assay [5] it was 6.27%; in assay [6], 4.11%. The inhibition in assay [7] is 8.49%; in [8] it was 2.03%; in [9], 4.78%; in assay [10], 4.91%; in assay [11] it was 7.05%; in assay [12] it was 6.42%. Further, the inhibition in assay [13] is 15.2%; in [14] it was -0.16%; in assay [15], 4.15%; in assay [16], 8.32%; in assay [17] it was 12.3%; in [18], 2.9%. Also, the inhibition amounted to 6.29% in [19] and 7.02% in [20].
On to `COc1ccc2ncn(-c3cc(O[C@H](C)c4ccccc4Cl)c(C(N)=O)s3)c2c1`, for which the inhibition in assay [1] was found to be 1.17%; in [2], 0.64%; in assay [3], 15.7%; in assay [4] it was 2.58%; in assay [5], 17.8%; in assay [6], 6.22%. For the same compound, the inhibition is 28.1% in [7]; -1.85% in [8]; -1.6% in [9]; 1.3% in [10]; -1.4% in [11]; 2.08% in assay [12]. For the same compound, the inhibition in assay [13] is 4.15%; in [14] it was -2.83%; in assay [15], -2.54%; in assay [16], 0.23%; in [17], 0.19%; in assay [18] it was 2.58%. The inhibition was 1.99% in [19] and 3.77% in assay [20].
